Sampled rows, rich in hits. Any-hit rate of the full collection: about 19%.
DT40 TDP1 CPT – qHTS for Inhibitors of human tyrosyl-DNA phosphodiesterase 1 (TDP1): qHTS in cells in presence of CPT; chicken DT40 Tdp1-/-;hTDP1 cells + 20 nM CPT, ATP luminescence, 48 h; 420,000 tested, 12% active; Potency, µM (highest dose often 46.2 µM), without a hit: top-dose activity change, negative = growth inhibition, hits mostly inhibitors; AID 686979, 2013; also: nearly all actives have a fitted effect of over 55% in size
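Chicken DT40 Tdp1-/- cells stably complemented with human TDP1 were seeded at 400 cells/well in medium containing 20 nM camptothecin, exposed to pin-transferred compounds, and grown at 37 °C for at least 48 hr. Viability was read as ATP luminescence.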
HT1080-NT tox – qHTS for induction of synthetic lethality in tumor cells producing 2HG: qHTS for the HT-1080-NT fibrosarcoma cell line; HT-1080-NT fibrosarcoma viability, CellTiter-Glo ATP luminescence, 48 h; Potency, µM (highest dose often 46.1 µM), for the others: at the highest dose activity, negative = less viability, usual class: cytotoxic; 360,000 tested, 1.6% active; AID 686970, 2013;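 also: NT is the 2HG producing partner of a matched IDH1 knockdown line; 0% = DMSO-treated cells and -100% = media-only wells without cells; nearly all actives have a fitted effect of over 55% in size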
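Viability by CellTiter-Glo luminescence after 48 h compound exposure at 37C of HT-1080-NT cells (750/well, RPMI, 5% FBS). % activity scaled between DMSO wells and medium-only wells, then curve-fitted and categorized by curve class.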
DT40 TDP1 no CPT – qHTS for Inhibitors of human tyrosyl-DNA phosphodiesterase 1 (TDP1): qHTS in cells in absence of CPT; DT40 Tdp1-/- hTDP1 cells, no CPT, ATP luminescence, 48 h; Potency, µM (titrated, usually from 46.2 µM), without a hit: at the top dose activity change, negative = growth inhibition, usual class: inhibitors; 420,000 tested, 15% active; AID 686978, 2013; also: nearly all actives have a fitted effect of over 55% in size
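Growth of hTDP1-complemented DT40 Tdp1-knockout cells is measured by ATP luminescence after at least 48 hr compound exposure at 37 °C, with DMSO substituting for the 20 nM CPT used in the parallel screen.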
HT1080 IDH1KD tx – qHTS for induction of synthetic lethality in tumor cells producing 2HG: qHTS for the HT-1080-IDH1KD cell line; HT-1080 IDH1 knockdown viability, ATP luminescence, 48 h; Potency, µM (top dose mostly 46.1 µM), without a hit: at the highest dose activity, negative = toxicity, usual class: cytotoxic; 360,000 tested, 2% active; AID 686971, 2013;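 also: 0% = DMSO wells and -100% = cell-free medium wells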
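Using the IDH1-knockdown HT-1080 line run in the same batch and compound series as the NT line, viability after 48 h at 37 °C was determined by CellTiter-Glo luminescence and expressed as % activity.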
KB-3-1 tox – qHTS assay for MDR1-selective chemotherapeutics: Primary screen using the parental adenocarcinoma cell KB-3-1. KB-3-1 viability, CellTiter-Glo ATP luminescence, 72 h. Potency, µM (series often up to 46.1 µM), hits mostly cytotoxic. 400,000 tested, 1.4% active. AID 1347075, 2019; also: nearly all actives have a fitted effect of over 60% in size
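KB-3-1 cells, DMEM (no phenol red) + 10% FBS; compound by pin transfer, 72 h, 37 °C. Readout: CellTiter-Glo luminescence after 10 min. Data normalized, curve-fitted.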
KB-V1 cytotox – qHTS assay for MDR1-selective chemotherapeutics: Primary screen using the drug-selected MDR subline cells KB-V1; KB-V1 MDR cells viability, CellTiter-Glo, 72 h; Potency, µM (highest dose often 46.1 µM), most hits filed as cytotoxic; 400,000 tested, 3.4% active; also: nearly all actives have a fitted effect of over 60% in size
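Following 72 h at 37 degrees C with compound, KB-V1 cell viability was read by CellTiter-Glo luminescence, medium being phenol-red-free DMEM plus 10% FBS; concentration-response parameters came from normalized, curve-fitted qHTS data.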
* = called active by the depositor; i = inactive; ? = inconclusive; nt = no result given; [ ] = remark or other dose. Calls follow the shape of the dose curve; as a rule, active = well fitted curve in the direction sought with a large enough effect; inconclusive = small, poorly fitted or top-dose-only effect, or another doubt; inactive = no such curve, though single readings can be large; an effect the other way counts as inactive or inconclusive. Unless noted, % is scaled to controls: 0 for no effect and ±100 for the full control effect; potency is read from the fitted curve at half-maximal effect.

SMILES | DT40 TDP1 CPT | HT1080-NT tox | DT40 TDP1 no CPT | HT1080 IDH1KD tx | KB-3-1 tox | KB-V1 cytotox
Nc1c(C(=O)OC2CCCCC2)c2nc3ccccc3nc2n1CC1CCCO1 (stereo unspecified) | ? | -21% | 16µM* | -15% | ? | ?
COc1cc(OC)c(OC)cc1CN1CCN(C(=O)COc2ccc3ccccc3c2)CC1 | ? | -16% | 26µM* | -6% | i | ?
CC[n+]1c(/C=C/C=C/c2ccc(N(C)C)cc2)sc2ccccc21 | 0.0092µM* | 5.8µM* | 0.052µM* | 7.3µM* | 1.5µM* | ?
Cc1ccc(S(=O)(=O)N2Cc3cc(-c4ccccc4)ccc3-n3nncc3C2)cc1 | ? | -13% | ? | -7% | i | i
O=C1CN=C(c2ccc(F)cc2)c2oc3ccccc3c2N1 | -9% | -2% | -4% | -1% | ? | i
COC(=O)c1ccc(CC(C(=O)c2ccccc2)N(C)C)cc1 (stereo unspecified) | ? | 2% | ? | 1% | i | i
COC(=O)C1=C(c2ccc(-c3ccccc3)c(F)c2)C[C@@H]2CC[C@H]1N2C(=O)NCCNC(C)=O | 21µM* | -2% | ? | 4% | i | i
O=C(NCc1ccccc1)c1cccc(Nc2nc3ccccc3n3nnnc23)c1 | 21µM* | nt | 15µM* | nt | i | ?
N#CC1=C(N)Oc2cc(O)ccc2C1c1ccc2c(c1)OCO2 (stereo unspecified) | 7% | -13% | -1% | -3% | i | i
O=C(Cc1ccccc1)N1CCN(CCCc2ccccc2)CC1 | ? | -2% | ? | 2% | i | ?
CCc1ccc(NC(=O)CCNC(=O)N2C[C@H]3C[C@@H](C2)c2cccc(=O)n2C3)cc1 | -15% | 1% | -2% | 7% | i | ?
COc1cccc(C(O)c2nc(-c3ccncc3)cs2)c1 (stereo unspecified) | 23µM* | ? | 9.2µM* | -18% | i | ?
Cc1c(C(=O)NCc2cccc(C(F)(F)F)c2)sc(=O)n1Cc1ccc(C(=O)N(C)C)cc1 | ? | -1% | 15µM* | 0% | ? | ?
CC(=O)Nc1cccc(-c2csc(C(O)c3cccc(Cl)c3)n2)c1 (stereo unspecified) | 23µM* | -29% | 18µM* | -19% | i | i
CC(=O)Nc1ccccc1C(=O)OCc1ccccc1F | -3% | 6% | -8% | -1% | i | i
CC(=O)OC1CC[C@@]2(C)C3CC[C@]4(C)C(=O)CCC4C3CC[C@H]2C1 (stereo partly specified) | ? | nt | -1% | nt | nt | nt
c1ccc(C2CN3CCC2CC3)cc1 (stereo unspecified) | 5% | -5% | -4% | 0% | i | i
COc1ccccc1N1CCN(Cc2c(F)cccc2F)CC1 | -30% | 19% | -23% | -26% | i | 15µM*
CCOC(=O)c1cccc(C2=C(CNC(=O)c3cccnc3)[C@H]3CC[C@@H](C2)N3Cc2ccccc2)c1 | ? | -14% | 21µM* | -13% | i | ?
COc1cc(CCN)cc(OC)c1OC | 5%[92.5 µM] | nt | -13%[92.5 µM] | nt | nt | nt
CC(C)CN(C(=O)CN1CC=C(c2ccccc2)CC1)c1c(N)n(CC(C)C)c(=O)[nH]c1=O | ? | 4% | 18µM* | -11% | i | i
